From PubChem BioAssay (NCI) come the findings set out here.

About 83,000 compounds went through this panel and 20% of them were active in at least one assay; those are over-represented in the sample as a whole.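 Single-concentration screen, 48 h exposure, 96-well plates. Endpoint: percent growth. Below 10 = active.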 Activity calls are given as the source filed them.

For the test, the system named is SNB-75 CNS. Put plainly: NCI-60 one-dose screen, 48 h (100 = growth as untreated, 0 = no growth, -100 = all killed). The note with it: 10 µM unless noted. The procedure:
Growth inhibition of the SNB-75 human tumor cell line is measured as a screen for anti-cancer activity. Cells are grown in 96 well plates and exposed to the test compound for 48 hours. Compounds are tested at a single concentration, which is 10^-5 M for most compounds. The reported endpoint is percent growth (GI% or GIPRCNT), where numbers from 0 - 100% represent growth inhibition, and numbers from -100% - 0 represent cell death. For example, a value of 40 represents 60% growth inhibition. A value of 0 means no net growth occurred over the course of the experiment. A value of -40 indicates 40% of cells at the beginning of the experiment died by the end of the experiment. A value of -100 means all cells are dead at the end of the experiment.
NCI-60 Human Tumor Cell Lines Screen was performed using the standard one-dose NCI protocol, which is described in more detail at https://dtp.cancer.gov/discovery_development/nci-60/default.htm.
Compounds with GIPRCNT values below 10 were considered active. Activity score was based on GIPRCNT using the following formula: […]
Score is 0 for GIPRCNT values of 100 or above, 50 for GIPRCNT values of 0, and 100 for GIPRCNT values of -100.
In the case of `Cc1ccc(NC(=O)COC(=O)c2ccc(S(=O)(=O)N3CCCCCC3)cc2)cc1`, the growth was 94.7% (inactive).

Regarding `c1ccc(N2CCN(c3nncc4ccccc34)CC2)nc1`, the growth is 105% (inactive). As for `COc1c(C)c2c(c(O)c1C/C=C(\C)CCC(=O)OCCN1CCOCC1)C(=O)OC2`, the figure is 49.1% (inactive); as for `COc1ccc2[nH]cc(/C=C3/C(=O)Nc4ccc(Cl)cc43)c2c1`, -1.24% (active). The figure for `CC(=O)Oc1ccc(C23c4ccccc4C2(OC(C)=O)c2cc(OC(C)=O)ccc23)cc1` (stereo not given) is 54% (inactive); for `C[n+]1ccc(C#N)c2ccccc21` it is 85.7% (inactive); for `c1ccc(-c2nnc(Nc3nnc(-c4ccccc4)s3)s2)cc1` it is 93.4% (inactive).

Regarding `Cc1nn(-c2ccccc2)c(Cl)c1C(CC(=O)c1ccc(Cl)cc1)CC(=O)c1ccc(Cl)cc1`, the growth is 86.8% (inactive).

For `N#Cc1cccc(/C=C(/C(=O)c2ccccc2)c2ccccc2)c1`, the growth is 69.4% (inactive). For the molecule `Oc1ccccc1/C=N\Nc1ccccc1`, the growth was 71.9% (inactive). As for `CC(=O)c1cc(C(=O)c2ccc3c(c2)Sc2ccccc2N3)c2c(C)cc(C)cn12`, the figure is -2.02% (active). The figure for `c1ccc(-c2nn[nH]n2)c(-c2ccc(CN3CCN(c4nsc5ccccc45)CC3)cc2)c1` is 91.1% (inactive). The figure for `Cc1c(C(N)=O)sc2nc(SCC(=O)Nc3ccc(Cl)cc3)n(-c3ccccc3)c(=O)c12` is 94.3% (inactive). In the case of `CCN(CC)CCNc1ccc(Cl)cc1Cl`, the growth was 98.5% (inactive). As for `NS(=O)(=O)c1ccc(NC2=C(Cl)C(=O)c3ccccc3C2=O)cc1`, the figure is 136% (inactive). As for `CCC1=C(c2ccc(OC)cc2)C(C)(C)Oc2c1ccc(O)c2CN1CCCC1`, the figure is 41.3% (inactive); as for `O=c1[nH]c(Cl)nc2c1cnn2-c1ccccc1`, 82.9% (inactive); as for `O=C(OCCBr)c1ccc(Cl)c([N+](=O)[O-])c1`, 104% (inactive). The figure for `COc1ccc(-c2nn(-c3cccc(Cl)c3)cc2C2CC(c3ccccc3)=NN2C(C)=O)cc1` (stereo not given) is -3.45% (active); for `O=c1c(O)cccn1CCCNCCCN(CCCn1cccc(O)c1=O)CCCn1cccc(O)c1=O` it is 104% (inactive).

For `O=C(/C=C/c1ccc(O)c(O)c1)N1CCN(c2ccc(Cl)cc2)CC1`, the growth was 72.1% (inactive).

`O=C1CC(C(F)(F)F)=NN1C(=O)c1nn(-c2ccc(Cl)cc2)cc1O`: the growth was 74.6% (inactive). As for `O=C(Nc1ccc(Oc2ccc(NC(=O)Nc3ccc([N+](=O)[O-])cc3)cc2)cc1)Nc1ccc([N+](=O)[O-])cc1`, the figure is 42.6% (inactive). As for `c1ccc(-n2nnnc2-c2cccc3ccccc23)cc1`, the figure is -7.18% (active); as for `Oc1[nH]c2ccccc2c1/C=c1/ccc2c(c1)N=C(c1cc(F)cc(F)c1)N=2`, 51.6% (inactive). In the case of `COc1cccc2c1O/C(=C\c1c([N+](=O)[O-])ncn1C)C2=O`, the growth is 101% (inactive).

In the case of `CC(=O)c1nc2ccccc2n1CCn1cc(CC(N)C(=O)O)c2ccccc21` (stereo not given), the growth was 74.7% (inactive). As for `N#Cc1c(N2CCOCC2)nc2sc3cc(Cl)ccc3n2c1=N`, the figure is 63.7% (inactive).

In the case of `Cc1cccc(Cl)c1NC(=O)c1ccc2nc(NC(=O)NC3CC(C)(C)NC(C)(C)C3)sc2c1`, the growth was -18.9% (active). Regarding `CC1=NN(c2ccccc2Cl)C(=O)/C1=C\c1cn(S(=O)(=O)c2ccc(C)cc2)c2ccccc12`, the growth was 89.3% (inactive). The figure for `COc1cccc(C2C(C#N)=C(N)Oc3cc(OC)ccc32)c1` (stereo not given) is 46.1% (inactive); for `Cc1cc(=O)n2n1-c1ccc(Cl)cc1NC(=O)C2` it is 86.6% (inactive); for `CCOC(=O)c1c(C)c(C(=O)OCC)n(C)c1C` it is 83.6% (inactive). In the case of `Cc1ccc(C(O)C2=CC(=O)c3ccccc3C2=O)cc1` (stereo not given), the growth was 92.3% (inactive). Turning to `Nc1ccc2c3c(cccc13)-c1ccccc1-2`, the growth is 74.2% (inactive). In the case of `CC(c1ccccn1)C(C)(O)C(C)c1ccccn1` (stereo not given), the growth is 99.7% (inactive). The figure for `O=[N+]([O-])c1ccc2c(c1)S(=O)c1cc([N+](=O)[O-])ccc1N2` is 87.2% (inactive).

For `NC(N)=N/N=C(/c1ccccc1)c1ccc(Cl)cc1`, the growth is 56.1% (inactive). The figure for `COc1ccc(C(=O)COc2cccc(/C=C3\Oc4ccc5ccccc5c4C3=O)c2)cc1` is 44.8% (inactive). As for `O=c1cc(-c2cccnc2)oc2c1ccc1ccccc12`, the figure is 54.4% (inactive).
